# About 6,500 targets were measured; listed, in parts, are those with a hit and a random draw of the rest. About 2% of all pairs of compound and target were hits. Values without a mark were called inactive.
# Compound: COC(=O)C#Cc1ccccc1 [methyl 3-phenylpropiolate]
# Test: log2 ratio of iodoacetamide-alkyne labeling of the cysteine site, DMSO over compound (competition); higher = stronger covalent engagement of the cysteine by the compound, active = 1 or more
# Details: 500 µM; treatment time 1 h; system: HEK293T cell lysate
# Summary of the method: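 For each cysteine, the log2 competition ratio is mean control-channel reporter intensity over mean compound-channel reporter intensity. HEK293T lysate (2 mg/mL) was exposed to vehicle or electrophile (500 µM, 1 h, ambient temperature), labelled with iodoacetamide alkyne (1 h), clicked to sCIP-TMT reagents, digested overnight with trypsin at 37 °C, streptavidin-enriched and analysed by Orbitrap Eclipse LC-MS/MS with FAIMS and FragPipe. Cysteines quantified in only one of three replicates, each with duplicate channels, were excluded.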
# Sequence of UniProt Q92620 (Q92620 whole entry, looked up): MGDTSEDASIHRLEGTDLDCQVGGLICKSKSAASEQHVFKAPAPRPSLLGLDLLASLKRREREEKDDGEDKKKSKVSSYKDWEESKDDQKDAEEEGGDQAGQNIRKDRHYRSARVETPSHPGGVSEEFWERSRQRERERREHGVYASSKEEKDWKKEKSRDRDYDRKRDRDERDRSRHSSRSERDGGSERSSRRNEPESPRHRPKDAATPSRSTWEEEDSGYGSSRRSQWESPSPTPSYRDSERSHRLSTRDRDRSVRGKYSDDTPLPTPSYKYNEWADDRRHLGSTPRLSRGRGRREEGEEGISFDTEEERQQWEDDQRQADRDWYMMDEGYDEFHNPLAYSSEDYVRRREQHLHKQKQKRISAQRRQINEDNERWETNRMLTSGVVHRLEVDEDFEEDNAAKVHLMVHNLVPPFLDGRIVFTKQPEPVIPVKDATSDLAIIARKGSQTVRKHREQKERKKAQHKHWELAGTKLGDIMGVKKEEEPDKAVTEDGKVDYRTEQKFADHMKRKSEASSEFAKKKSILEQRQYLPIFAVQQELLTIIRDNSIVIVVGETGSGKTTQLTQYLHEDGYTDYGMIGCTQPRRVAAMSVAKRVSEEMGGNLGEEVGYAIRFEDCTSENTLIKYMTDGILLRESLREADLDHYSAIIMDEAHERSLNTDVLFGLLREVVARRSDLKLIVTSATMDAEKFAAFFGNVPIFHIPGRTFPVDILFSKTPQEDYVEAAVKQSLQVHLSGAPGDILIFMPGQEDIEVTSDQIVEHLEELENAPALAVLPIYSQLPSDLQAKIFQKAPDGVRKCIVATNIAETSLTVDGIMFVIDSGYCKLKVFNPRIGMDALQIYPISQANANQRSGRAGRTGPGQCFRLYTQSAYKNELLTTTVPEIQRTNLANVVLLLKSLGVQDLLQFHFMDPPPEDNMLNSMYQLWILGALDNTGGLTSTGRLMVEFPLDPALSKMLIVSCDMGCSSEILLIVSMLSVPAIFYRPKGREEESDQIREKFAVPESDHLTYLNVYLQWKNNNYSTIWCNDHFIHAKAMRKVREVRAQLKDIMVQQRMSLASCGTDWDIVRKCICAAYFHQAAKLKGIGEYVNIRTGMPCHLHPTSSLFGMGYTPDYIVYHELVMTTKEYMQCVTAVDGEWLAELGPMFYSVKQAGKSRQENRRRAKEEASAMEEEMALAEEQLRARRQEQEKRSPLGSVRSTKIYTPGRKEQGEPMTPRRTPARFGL
# Sequence of UniProt Q96L91 (Q96L91 whole entry, looked up): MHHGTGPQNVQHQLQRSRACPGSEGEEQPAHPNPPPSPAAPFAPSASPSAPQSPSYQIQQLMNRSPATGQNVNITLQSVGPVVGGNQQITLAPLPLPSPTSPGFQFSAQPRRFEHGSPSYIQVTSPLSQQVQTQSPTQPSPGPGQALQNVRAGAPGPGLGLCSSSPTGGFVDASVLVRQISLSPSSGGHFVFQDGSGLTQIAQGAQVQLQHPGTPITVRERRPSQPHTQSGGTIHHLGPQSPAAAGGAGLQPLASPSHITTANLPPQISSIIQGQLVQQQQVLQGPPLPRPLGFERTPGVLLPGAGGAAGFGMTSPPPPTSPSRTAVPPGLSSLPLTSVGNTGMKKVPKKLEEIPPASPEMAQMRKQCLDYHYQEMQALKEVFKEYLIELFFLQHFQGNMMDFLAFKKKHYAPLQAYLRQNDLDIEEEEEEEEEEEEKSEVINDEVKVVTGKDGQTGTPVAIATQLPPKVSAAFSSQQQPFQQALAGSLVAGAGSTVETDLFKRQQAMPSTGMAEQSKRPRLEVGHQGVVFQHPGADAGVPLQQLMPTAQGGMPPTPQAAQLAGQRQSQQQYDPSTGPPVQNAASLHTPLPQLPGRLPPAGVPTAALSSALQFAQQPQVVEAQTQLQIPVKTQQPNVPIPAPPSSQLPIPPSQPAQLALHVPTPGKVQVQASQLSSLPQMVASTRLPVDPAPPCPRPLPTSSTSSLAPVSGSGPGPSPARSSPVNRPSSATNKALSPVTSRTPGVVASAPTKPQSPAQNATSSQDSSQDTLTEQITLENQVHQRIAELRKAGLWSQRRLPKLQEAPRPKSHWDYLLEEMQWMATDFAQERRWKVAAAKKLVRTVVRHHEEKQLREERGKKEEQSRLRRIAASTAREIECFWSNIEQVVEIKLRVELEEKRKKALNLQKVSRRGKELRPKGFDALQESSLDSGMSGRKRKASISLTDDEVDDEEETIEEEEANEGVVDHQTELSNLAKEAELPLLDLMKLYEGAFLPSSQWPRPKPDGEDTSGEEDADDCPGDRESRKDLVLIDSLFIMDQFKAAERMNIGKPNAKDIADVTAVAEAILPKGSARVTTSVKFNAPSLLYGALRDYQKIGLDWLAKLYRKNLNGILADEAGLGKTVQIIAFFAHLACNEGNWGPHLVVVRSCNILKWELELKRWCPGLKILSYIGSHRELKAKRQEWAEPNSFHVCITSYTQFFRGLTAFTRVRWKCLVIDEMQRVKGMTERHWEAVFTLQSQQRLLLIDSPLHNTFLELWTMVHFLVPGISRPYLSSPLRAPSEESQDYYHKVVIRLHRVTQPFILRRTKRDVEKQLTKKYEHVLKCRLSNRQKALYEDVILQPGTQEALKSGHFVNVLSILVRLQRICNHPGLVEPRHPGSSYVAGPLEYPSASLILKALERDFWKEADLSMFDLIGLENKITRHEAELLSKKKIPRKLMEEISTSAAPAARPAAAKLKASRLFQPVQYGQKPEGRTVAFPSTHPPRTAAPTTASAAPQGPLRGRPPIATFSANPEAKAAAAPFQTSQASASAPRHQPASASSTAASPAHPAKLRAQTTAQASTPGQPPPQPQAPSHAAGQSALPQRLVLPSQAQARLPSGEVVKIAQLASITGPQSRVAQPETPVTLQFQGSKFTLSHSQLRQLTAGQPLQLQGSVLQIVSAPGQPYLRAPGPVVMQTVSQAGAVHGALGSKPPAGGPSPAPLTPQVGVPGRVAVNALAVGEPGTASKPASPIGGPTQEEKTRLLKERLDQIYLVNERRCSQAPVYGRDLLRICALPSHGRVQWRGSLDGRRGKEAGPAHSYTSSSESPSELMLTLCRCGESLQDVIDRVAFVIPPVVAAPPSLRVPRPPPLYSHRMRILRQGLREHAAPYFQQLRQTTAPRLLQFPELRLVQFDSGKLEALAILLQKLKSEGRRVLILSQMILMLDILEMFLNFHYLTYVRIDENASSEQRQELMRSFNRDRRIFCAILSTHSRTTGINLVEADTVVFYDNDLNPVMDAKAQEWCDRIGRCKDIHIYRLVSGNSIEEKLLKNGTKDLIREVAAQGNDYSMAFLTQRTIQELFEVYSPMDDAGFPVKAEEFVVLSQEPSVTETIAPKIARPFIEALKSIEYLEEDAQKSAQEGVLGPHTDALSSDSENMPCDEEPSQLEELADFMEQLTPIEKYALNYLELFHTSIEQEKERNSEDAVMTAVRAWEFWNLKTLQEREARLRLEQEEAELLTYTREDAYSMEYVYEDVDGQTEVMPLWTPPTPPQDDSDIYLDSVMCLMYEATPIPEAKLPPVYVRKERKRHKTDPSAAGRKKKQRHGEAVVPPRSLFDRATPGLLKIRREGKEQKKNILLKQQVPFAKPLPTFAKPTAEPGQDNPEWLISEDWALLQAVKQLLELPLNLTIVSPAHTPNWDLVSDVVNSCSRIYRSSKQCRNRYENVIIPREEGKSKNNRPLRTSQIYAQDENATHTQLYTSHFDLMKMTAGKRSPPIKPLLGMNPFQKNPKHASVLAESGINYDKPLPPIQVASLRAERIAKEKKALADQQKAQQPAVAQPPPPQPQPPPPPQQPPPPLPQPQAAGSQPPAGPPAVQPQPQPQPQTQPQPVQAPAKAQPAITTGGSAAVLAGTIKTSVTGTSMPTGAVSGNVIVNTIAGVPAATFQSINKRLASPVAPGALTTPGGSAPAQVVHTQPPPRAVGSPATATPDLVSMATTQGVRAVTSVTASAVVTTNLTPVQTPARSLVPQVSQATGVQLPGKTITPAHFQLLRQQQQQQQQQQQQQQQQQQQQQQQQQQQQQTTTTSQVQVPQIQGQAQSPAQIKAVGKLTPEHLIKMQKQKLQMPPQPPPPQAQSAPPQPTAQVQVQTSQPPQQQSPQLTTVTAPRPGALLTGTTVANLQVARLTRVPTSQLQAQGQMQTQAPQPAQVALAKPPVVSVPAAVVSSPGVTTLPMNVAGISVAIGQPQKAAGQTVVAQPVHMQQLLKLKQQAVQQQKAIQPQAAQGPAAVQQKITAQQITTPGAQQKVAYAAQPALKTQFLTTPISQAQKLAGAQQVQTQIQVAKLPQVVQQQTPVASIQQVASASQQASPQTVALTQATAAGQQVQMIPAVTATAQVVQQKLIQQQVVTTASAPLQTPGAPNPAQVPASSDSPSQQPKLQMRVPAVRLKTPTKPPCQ
# Sequence of UniProt Q9BSH5 (Q9BSH5 whole entry, looked up): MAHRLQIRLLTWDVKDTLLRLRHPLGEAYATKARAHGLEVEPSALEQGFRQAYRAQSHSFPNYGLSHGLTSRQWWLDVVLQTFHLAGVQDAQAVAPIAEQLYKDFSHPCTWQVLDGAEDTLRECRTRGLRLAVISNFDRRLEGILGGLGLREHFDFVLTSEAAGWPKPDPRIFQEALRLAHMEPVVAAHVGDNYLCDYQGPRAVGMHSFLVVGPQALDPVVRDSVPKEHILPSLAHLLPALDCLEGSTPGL
# Sequence of UniProt Q8NBN7 (Q8NBN7 whole entry): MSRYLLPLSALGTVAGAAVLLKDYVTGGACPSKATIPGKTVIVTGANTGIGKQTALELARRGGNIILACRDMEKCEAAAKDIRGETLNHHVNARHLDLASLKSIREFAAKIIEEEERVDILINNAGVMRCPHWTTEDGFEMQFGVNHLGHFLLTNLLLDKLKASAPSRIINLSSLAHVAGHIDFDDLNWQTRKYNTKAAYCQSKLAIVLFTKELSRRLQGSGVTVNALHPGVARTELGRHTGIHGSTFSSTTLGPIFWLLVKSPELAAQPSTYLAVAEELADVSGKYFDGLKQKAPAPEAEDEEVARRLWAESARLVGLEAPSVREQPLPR
# Sequence of UniProt Q86U28 (Q86U28 whole entry, looked up): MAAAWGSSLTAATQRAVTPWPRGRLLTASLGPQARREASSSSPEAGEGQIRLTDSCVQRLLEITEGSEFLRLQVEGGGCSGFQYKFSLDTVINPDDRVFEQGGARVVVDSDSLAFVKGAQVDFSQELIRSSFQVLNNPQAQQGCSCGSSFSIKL
row,Target,log2 ratio of iodoacetamide-alkyne labeling
1,ZGPAT C377 (UniProt Q8N5A5),0.342
2,ZFR C974 (UniProt Q96KR1),0.302
3,KIAA2013 C185 (UniProt Q8IYS2),0.14
4,VPS8 C1371 (UniProt Q8N3P4),0.234
5,CYFIP1 C98 (UniProt Q7L576),1.78 (active)
6,HDHD3 C243 (UniProt Q9BSH5),0.16
7,PNKP C516 (UniProt Q96T60),0.166
8,RPL36AL C72 (UniProt Q969Q0),0.0561
9,UniProt Q96HE7_C241,0.0793
10,DHX30 C461 (UniProt Q7L2E3),0.193
11,RDH13 C30 (UniProt Q8NBN7),0.116
12,UniProt Q7Z2T5_C265,0.161
13,EXOC6 C28 (UniProt Q8TAG9),0.489
14,CAND1 C1153 (UniProt Q86VP6),0.443
15,UniProt Q7RTV0_C11,-0.0735
16,SNF8 C72 (UniProt Q96H20),0.2
17,UniProt Q9BSH4_C256,-0.207
18,UniProt Q7LBC6_C1212,0.571

row,Target,log2 ratio of iodoacetamide-alkyne labeling
1,ISCA2 C146 (UniProt Q86U28),1.59 (active)
2,PNPLA6 C409 (UniProt Q8IY17),0.4
3,USP9X C1061 (UniProt Q93008),0.0678
4,ANKRD40 C358 (UniProt Q6AI12),1.2 (active)
5,UniProt Q99590_C478,0.396
6,PDLIM5 C449 (UniProt Q96HC4),0.0755
7,PYCR2 C262 (UniProt Q96C36),0.538
8,IPO4 C350 (UniProt Q8TEX9),0.564
9,UniProt Q7Z5K2_C251,0.11
10,DCUN1D4 C253 (UniProt Q92564),0.287
11,AHCYL2 C353 (UniProt Q96HN2),1.13 (active)
12,EP400 C162 (UniProt Q96L91),0.339
13,YOD1 C97 (UniProt Q5VVQ6),0.146
14,VPS13B C2907 (UniProt Q7Z7G8),0.889
15,DHX38 C20 (UniProt Q92620),1.36 (active)
16,ZNF746 C425 (UniProt Q6NUN9),0.385
17,ACO2 C448 (UniProt Q99798),1.71 (active)
